# High-throughput results: PubChem, several laboratories
# S1P3 antagonist: antagonists of human S1P3 receptor; Q99500; CHO S1P3 NFAT-BLA reporter, FRET fluorescence, antagonist mode; inhibition, % at 4.98 µM; 0.27% of 170,000 active;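 active = inhibition above the plate cutoff, the mean inhibition of test wells on that plate plus 3 SD, cut at about 28% in these data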;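 note: cells challenged with S1P at its EC80 of 0.8 µM; blue over green emission ratio from cleaved BLA substrate after 4 h stimulation; 0% = S1P-stimulated wells and 100% = unstimulated DMSO-only wells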
# Pf gametocyte: kills late stage P. falciparum gametocytes | AID 743093 | P. falciparum stage V gametocytes, ATP luminescence, 24 h | inhibition, % at 10.9 µM | 0.065% of 150,000 active;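 active = inhibition above the mean plus 3 SD of compounds within the control limits, set per campaign, cut at about 38% in these data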;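 note: 0% = DMSO wells and 100% = medium only without gametocytes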
# EP2 antag: blocks the human prostaglandin E2 receptor EP2; C6 glioma cells expressing human EP2, cAMP TR-FRET; cells stimulated with saturating PGE2; P43116; 0.52% of 260,000 active; inhibition, % at 25 µM;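 active = percent inhibition above 40 after rounding to a whole number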;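 note: rat C6 glioma host cells with rolipram phosphodiesterase inhibitor present; the protocol text gives 20 µM as final concentration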
# Target sequence (P43116 whole entry, looked up): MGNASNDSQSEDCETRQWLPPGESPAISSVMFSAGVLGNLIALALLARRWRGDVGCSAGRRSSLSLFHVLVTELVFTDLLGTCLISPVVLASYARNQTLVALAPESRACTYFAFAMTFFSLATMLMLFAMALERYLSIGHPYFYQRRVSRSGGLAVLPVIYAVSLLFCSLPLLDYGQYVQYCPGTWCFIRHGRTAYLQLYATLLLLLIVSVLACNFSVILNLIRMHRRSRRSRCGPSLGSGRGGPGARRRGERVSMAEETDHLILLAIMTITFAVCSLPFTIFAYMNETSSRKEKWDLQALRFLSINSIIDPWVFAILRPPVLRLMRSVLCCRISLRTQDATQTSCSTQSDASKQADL
# S1P4 ag: activates the human S1P4 receptor; 0.35% of 220,000 active; AID 1509; S1P4-expressing cell line, agonist reporter assay; activation, % at 4.98 µM; in the data active = activation above about 11%;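 note: 0% = DMSO vehicle and 100% = reference agonist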
# S1P4 antagonist: antagonists of human S1P4 receptor. AID 1510. inhibition, % at 4.98 µM. S1P4-expressing cells, antagonist mode, reporter read-out. 0.26% of 220,000 active. O95977; in the data active = inhibition above about 29%;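 note: 0% = wells stimulated with agonist and 100% = vehicle wells without agonist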
# EP2 mod: EP2 receptor (human) modulation; induction, % at 25 µM; 0.83% of 260,000 active; EP2-expressing cells, cAMP HTRF FRET, PGE2 co-stimulation; AID 940;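 active = compounds whose cAMP rise, as percent of the full-agonist control response, exceeds 60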;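 note: rat C6 glioma line stably carrying human EP2 under a CMV promoter; the protocol text gives 20 µM as final concentration; 100% = response of wells given 1 µM PGE2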
# The depositor's hits bear a star; nt = no result given. In the library only some 1.9% were active in any assay of this set; here they are far more common.
SMILES,S1P3 antagonist,Pf gametocyte,EP2 antag,S1P4 ag,S1P4 antagonist,EP2 mod
O=C(Nn1c(C2CCCCC2)nc2ccccc2c1=O)c1ccc([N+](=O)[O-])cc1,-4.2,42.1*,5.9,0.8,-13.3,15.0
CC1(C)OC[C@@H]2O[C@H](n3cnc4c(N)nc(Cl)nc43)[C@H](OS(C)(=O)=O)[C@H]2O1,nt,nt,56.5*,nt,nt,-18.8
COCCOc1cc(CN2CC(CN3CCOCC3)c3ccccc32)ccc1OC (stereo not drawn),nt,nt,13.6,nt,nt,-6.1
c1ccc(-c2nc3ccccc3c3nc4ccccc4n23)cc1,-9.4,-19.1,6.5,0.8,-2.2,64.3*
OCC#CCSc1nnc(-c2ccc(Br)cc2)o1,-22.0,-2.9,7.3,0.9,-4.3,36.8
N#C/C(=C\NC(=S)c1ccncc1)c1nc2ccccc2s1,nt,nt,52.5*,nt,nt,-0.4
COc1ccc(-c2nnc(SCC(=O)c3ccccc3)o2)cc1OC,nt,nt,9.9,nt,nt,9.7
CC(Oc1ccc(Cl)cc1Cl)C(=O)NCCCN1CCOCC1 (stereo not drawn),98.7*,nt,10.0,2.5,-19.6,-3.3
CC[n+]1c(/C=C/Nc2ccccc2)sc2ccccc21,nt,nt,6.2,1.0,0.8,-62.6
NNS(=O)(=O)c1ccc(N2CCCC2=O)c([N+](=O)[O-])c1,-3.4,28.0,6.0,2.3,-13.8,-12.2
COc1ccc(-n2nnnc2SCC(=O)N(C2CCCCC2)C2CCCCC2)cc1OC,nt,nt,16.1,nt,nt,69.2*
COc1ccc(C(=O)CSc2nnc(-c3ccc(OC)c(OC)c3)o2)cc1,nt,nt,58.6*,nt,nt,-169.9
Cc1cc2nc(SCC(=O)N(C)C)c3c(c2cc1C)CCCC3,nt,3.3,13.3,-0.8,-13.7,61.6*
COc1cccc(C(=O)Nc2ccc3c(c2)OCCO3)c1OC,nt,nt,8.8,nt,nt,-35.4
CC(C)(C)c1ccc(CN2CCN([C@H](c3ccccc3)c3ccc(Cl)cc3)CC2)cc1,nt,nt,45.3*,nt,nt,15.2
CCOC(=O)c1cc2occc2n1CC(=O)Nc1ccccc1OC,nt,nt,10.6,nt,nt,47.1
CSc1nc(C)cc(Nc2ccc(O)c(CN3CCOCC3)c2)n1,nt,nt,44.1*,nt,nt,5.9
Oc1ccc(-c2csc(-c3ccccc3)n2)c(O)c1,nt,nt,48.4*,nt,nt,-141.7
Cc1cc(=S)c2cc(Br)ccc2[nH]1,nt,nt,21.4,nt,nt,66.2*
CCCn1c(NCc2ccccc2)nc2c1c(=O)n(C)c(=O)n2C,nt,nt,12.7,nt,nt,4.7
COc1ccc2[nH]c(=O)c(C(c3nnnn3C(C)(C)C)N3CCN(c4ccccc4)CC3)cc2c1 (stereo not drawn),nt,nt,14.6,nt,nt,-9.2
Cc1c(-c2nc(-c3ccc(C(C)(C)C)cc3)no2)n(C)oc1=O,12.3,3.0,7.2,1.0,-8.0,72.5*
COc1cc(SC)ccc1C(=O)Nc1ccc(C)cc1,17.4,6.6,10.2,-1.8,9.0,11.0
COC(=O)c1ccccc1NC(=O)C12CC3CC(C1)CC(n1cnc(Cl)n1)(C3)C2,nt,nt,12.3,-1.3,-4.6,62.2*
N#Cc1c(-c2cccs2)cc(-c2cccs2)nc1SCC(=O)Nc1c(F)cccc1F,nt,nt,6.4,nt,nt,-27.9
SMILES,S1P3 antagonist,Pf gametocyte,EP2 antag,S1P4 ag,S1P4 antagonist,EP2 mod
O=C(c1nnsc1S(=O)c1ccc(Cl)cc1)N1CCOCC1 (stereo not drawn),-15.8,2.0,21.3,-1.5,15.1,-76.5
Cn1c(=S)[nH]c2scc(-c3cccs3)c2c1=O,-29.1,nt,78.5*,1.5,0.7,-24.8
CCNC(=S)N(CCN(C)C)Cc1cc2cc(CC)ccc2[nH]c1=O,nt,nt,9.2,nt,nt,63.5*
CC1=NN(C(=O)c2ccc(Cl)c(C)c2)C(O)(C(F)(F)F)C1 (stereo not drawn),nt,nt,3.2,nt,nt,-5.1
O=C(CN1CCCCC1)Nc1cc(Cl)ccc1Oc1ccccc1,21.5,21.5,1.0,0.8,-15.7,49.7
O=C(NCCO)C(=O)c1c(-c2ccc(Cl)cc2)cc2ccccn12,1.4,nt,5.7,-1.7,-19.0,-6.4
COc1ccc(CCNc2nc(N3CCCCC3)nc(N3CCCCC3)n2)cc1OC,47.5,-45.4,15.8,1.1,6.7,60.6*
O=C(Cc1n[nH]c(=O)c2ccccc12)OCC(=O)N(Cc1ccccc1)Cc1ccccc1,-5.8,-6.4,8.2,0.0,-0.5,63.1*
CCn1c(SCC(=O)Nc2ccc(NC(=O)c3ccccc3Cl)cc2)nnc1-c1cccnc1,nt,nt,15.2,nt,nt,6.1
CC(C)N(Cc1nc(-c2ccccc2)no1)S(=O)(=O)c1ccccc1,-7.7,nt,9.5,1.4,-10.6,14.9
